SARS PLP yeast – inhibitors of SARS-CoV papain-like protease in yeast | S. cerevisiae expressing SARS-CoV PLpro, growth rescue | Potency, µM (doses to about 32.9 µM), hits mostly activators | actives 0.19% (n = 330,000) | AID 485353; calls by dose curve; also: nearly all actives have a fitted effect of over 55% in size
Pf growth 48h – P. falciparum growth inhibition at 48 hours (one generation) | Potency, µM (titrated, usually from 28.7 µM), actives largely listed as inhibitors | AID 504832 | P. falciparum luciferase growth in erythrocytes, 48 h | actives 5.9% (n = 310,000)
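Parasite viability was followed by luminescence of a genomically integrated firefly luciferase. Cultures held 0.1% parasitemia at 2% hematocrit (final), incubated under 5% CO2 at 37 C.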
Pf growth 96h – P. falciparum growth inhibition at 96 hours; P. falciparum luciferase reporter growth, 96 h; Potency, µM (doses to about 28.7 µM), most hits filed as inhibitors; actives 6.9% (n = 320,000); AID 504834
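Readout is luminescence from an integrated firefly luciferase in P. falciparum. Red cells, 2% hematocrit and 0.05% parasitemia final, were cultured with compound through two parasite generations (96 hours) at 37 C, 5% CO2.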
Sm TGR inh – inhibitors of Schistosoma mansoni thioredoxin glutathione reductase; Q962Y6; actives 3% (n = 360,000); purified TGR, DTNB reduction, TNB absorbance 405 nm; Potency, µM (top dose mostly 114 µM), hits mostly inhibitors; also: nearly all actives have a fitted effect of over 60% in size
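First, TGR (20 nM dispensed) and NADPH were mixed with compound. Second, a 15 min room-temperature incubation followed. Third, further NADPH and then DTNB were added to start the reaction. Finally, TNB absorbance was monitored kinetically.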
HCMV antiviral – human cytomegalovirus inhibition | actives 4.5% (n = 410,000) | HFF cells, HCMV-luciferase reporter, 72 h; hits give low values | activity change, negative = inhibition, % at 57.5 µM | AID 1259415; in the data active = activity change below about -60%; inconclusive = no clear call, values can overlap the other calls; inactive = above about -39%
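Human foreskin fibroblasts infected with luciferase-reporter HCMV at MOI 1 PFU/cell, compounds at two doses. Luciferase measured 72 h post infection; normalized to buffer-only basal and Salinomycin (10uM) controls.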
HCV inh – blocks hepatitis C virus; Huh7.5.1 HCVcc-Cre infection, luciferase reporter, 44 h; Potency, µM (doses to about 41.8 µM), hits mostly inhibitors; actives 3.4% (n = 340,000)
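Whole-lifecycle infectious HCVcc-Cre system; cells 1,000/well, compound then virus (~0.5 moi) added 4 h after plating, 44 h culture. Luciferase read 15 sec following 15 min substrate incubation, room temp.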
Of the large screens only hits and unclear results are named; the others gave an inactive call. This is a sample that favours compounds with a hit; in the whole collection about 15% have one here. Unless noted, calls follow the shape of the dose curve; as a rule, active = well fitted curve in the direction sought with a large enough effect; inconclusive = small, poorly fitted or top-dose-only effect, or another doubt; inactive = no such curve, though single readings can be large; an effect the other way counts as inactive or inconclusive.

COc1cccc(CNC(=O)COc2cc3c(c4oc(=O)cc(C)c24)CCC(C)(C)O3)c1	Pf growth 48h 9.28µM, Pf growth 96h 13.1µM, HCMV antiviral inconclusive, HCV inh 1.41µM
O=C(c1ccc([N+](=O)[O-])cc1)N1CCC(n2nnc3cc(F)ccc32)CC1	none
N#CCc1c(C#N)c(N)nc(N2CCN(S(=O)(=O)c3ccccc3F)CC2)c1C#N	SARS PLP yeast inconclusive, Pf growth 48h inconclusive, Pf growth 96h inconclusive, HCV inh inconclusive
COc1cc(C2C(C#N)=C(C)NC(C)=C2C#N)cc(OC)c1OC	Pf growth 48h 9.28µM, Pf growth 96h 11.7µM
Cc1cc(OCC(=O)N(C)C)c2c(-c3ccccc3)cc(=O)oc2c1	Pf growth 96h 10.4µM (no result: Pf growth 48h)
COc1ccccc1-c1cc(C(F)(F)F)nc(S(=O)(=O)CCCC(=O)Nc2cc(C)on2)n1	Pf growth 96h 1.85µM, HCMV antiviral -96.0
CC(O)CNCc1ccccc1C(F)(F)F (centres undefined)	none
CCn1ccnc1CN1CCCC(C(=O)c2cccc(C(F)(F)F)c2)C1 (centres undefined)	Pf growth 48h 9.3µM
Cc1ccc(C2C(C=Nc3c(C)n(C)n(-c4ccccc4)c3=O)=C(c3ccccc3)Oc3ccccc32)cc1 (centres undefined)	Pf growth 48h 8.3µM, Pf growth 96h 4.1µM
Cc1nc(N/N=C/c2cccc(F)c2)cc(N2CCOCC2)n1	Pf growth 48h inconclusive, Pf growth 96h 9.28µM, HCV inh inconclusive
COc1ccc(NC(=O)COC(=O)CNC(=O)c2cccs2)cc1Cl	none
COc1ccccc1-c1cc(C(F)(F)F)nc(S(C)(=O)=O)n1	Pf growth 96h inconclusive, Sm TGR inh 28.2µM, HCMV antiviral -104.3, HCV inh inconclusive (no result: Pf growth 48h)
CCC(=O)c1ccc(OCC(=O)NC2(C#N)CCCCC2)cc1	none
O=C1N(CCCl)c2ccc(Br)cc2C12OCCO2	Pf growth 96h inconclusive
Cc1oc2c(cc(NS(=O)(=O)c3ccc(C(C)C)cc3)c3ccccc32)c1C(=O)OCc1ccccc1	none (no result: SARS PLP yeast, Pf growth 48h, Pf growth 96h, HCV inh)
Cc1cc(NS(=O)(=O)c2ccc(NC(=O)c3cnc(Cl)c(Cl)c3)cc2)nc(C)n1	Pf growth 48h inconclusive
COc1cc2cc(C(=O)Nc3ccccc3)c(N)nc2cc1OC	Pf growth 48h 2.33µM, Pf growth 96h inconclusive
O=C(O)c1cccc(N2CCCC2=O)c1	none
CCC(CC)C(=O)Oc1c(Sc2ccccc2[N+](=O)[O-])c(C)nn1C(C)(C)C	Pf growth 48h 9.28µM, Pf growth 96h inconclusive
CCCCOP(=O)(c1ccc(N(C)C)cc1)C(O)c1c(Cl)cccc1Cl (centres undefined)	Pf growth 48h inconclusive, Pf growth 96h inconclusive, HCMV antiviral -76
O=C(OC1CC2CC1[C@H]1CCCCN1C2=O)N1CCN(S(=O)(=O)c2ccccc2)CC1 (some centres undefined)	none (no result: SARS PLP yeast, Pf growth 48h, Pf growth 96h, Sm TGR inh, HCV inh)
O=C(NC1CCS(=O)(=O)C1)N1CCCCC1 (centres undefined)	Pf growth 96h 4.15µM (no result: Pf growth 48h)
COC(=O)C1=C(C)N(c2ccccc2)C(=S)NC1c1ccccc1C(F)(F)F (centres undefined)	Pf growth 48h 10.4µM, Pf growth 96h inconclusive, HCV inh inconclusive
CCOc1ccccc1C(=O)OCC(=O)Nc1cc(S(=O)(=O)N2CCOCC2)ccc1C	none
Cc1ccccc1N=C1NC(=O)/C(=C/c2cccn2-c2cccc(C(=O)O)c2)S1	none (no result: Sm TGR inh)
COc1ccc(NC(=O)C2C3C=CC(O3)C2C(=O)O)cc1 (centres undefined)	Pf growth 96h inconclusive, Sm TGR inh 44.7µM
N#Cc1c(N)n(CCc2ccc(F)cc2)c2nc3ccccc3nc12	Pf growth 96h 0.329µM, HCMV antiviral -68.9 (no result: Pf growth 48h)
COc1ccc(NC(=O)COc2ccccc2Cc2ccccc2)cc1S(=O)(=O)N1CCOCC1	Pf growth 48h 12µM, Pf growth 96h 5.2µM, Sm TGR inh inconclusive, HCV inh inconclusive
CCC(C)Sc1ccc(-c2nc3ccc(C)cn3c2NCc2ccccc2)cc1OC (centres undefined)	Pf growth 48h 3.7µM, Pf growth 96h 4.65µM, HCV inh 3.98µM (no result: HCMV antiviral)
CCn1ccc2c(OCC(=O)Nc3ccc(OC)cc3OC)cccc2c1=O	none (no result: SARS PLP yeast, Pf growth 48h, Pf growth 96h, HCV inh)
COc1ccc(-c2onc(C)c2-c2cscn2)c(O)c1	Pf growth 48h inconclusive
CSC1=NC(C)(C)C=C(/C=C/c2ccc(Cl)cc2Cl)N1	Pf growth 48h inconclusive, Pf growth 96h 11.7µM, Sm TGR inh 20µM, HCMV antiviral -86.8, HCV inh inconclusive
Cc1ccc(S(=O)(=O)N/N=C\c2ccc3c(c2)OCO3)cc1C	none
O=C(NN1c2ccccc2CCc2ccccc21)c1ccccc1Br	Pf growth 48h inconclusive, Pf growth 96h 11.7µM
Cc1ccc(N2CC(C)Cn3c2nc2c3c(=O)n(CC(=O)O)c(=O)n2C)cc1 (centres undefined)	none (no result: SARS PLP yeast, Pf growth 48h, Pf growth 96h, HCV inh)
COc1ccccc1/C=C\C=N\n1c(-c2ccc(Cl)cc2Cl)n[nH]c1=S	none
Nc1nc(COc2ccc(F)cc2Cl)nc(N2CCCCC2)n1	HCV inh inconclusive
CCCSC1=C(C#N)C(c2ccc(OC)cc2)C2=C(CC(C)(C)CC2=O)N1 (centres undefined)	Pf growth 48h inconclusive, Pf growth 96h inconclusive, HCV inh inconclusive
CCC(C)(C)n1nnnc1C(c1cc2cccc(C)c2[nH]c1=O)N1CCCC1 (centres undefined)	Pf growth 48h inconclusive, Sm TGR inh 10µM, HCV inh inconclusive
Cc1nn(-c2ccccc2)c(N)c1Sc1ccccc1[N+](=O)[O-]	Pf growth 96h inconclusive, HCV inh inconclusive
COc1ccc(S(=O)(=O)N2CCC3(CC2)OCCN3S(=O)(=O)c2c(C)cc(C)cc2C)cc1	Pf growth 48h 1.04µM, Pf growth 96h 0.828µM, HCMV antiviral inconclusive, HCV inh inconclusive (no result: SARS PLP yeast)
CCOC(=O)c1c(C)sc2c1N(C(=O)CCl)c1cc(Cl)ccc1S2	Pf growth 48h inconclusive, Pf growth 96h 14.7µM, Sm TGR inh 2.51µM, HCMV antiviral -96.0, HCV inh inconclusive
O=C(NCc1cccnc1)/C(=C\c1ccc(-c2ccc(Br)cc2)o1)S(=O)(=O)c1ccccc1	SARS PLP yeast inconclusive, Pf growth 48h inconclusive, Pf growth 96h inconclusive, Sm TGR inh 50µM, HCMV antiviral -103, HCV inh 11µM

Screens (PubChem BioAssay)
